Test results reported in ChEMBL document CHEMBL3988442, “University of Dundee, Small-Polar-MMV Screening Library” (2021).
In all, about 67,000 compounds went through this assay and about 300 (0.45%) showed an effect of 50% or more. Many of the other results were omitted from the sample, so strong results are more common in it than they were.

Biological target: Polyketide synthase Pks13 (Mycobacterium tuberculosis (strain ATCC 25618 / H37Rv)) (UniProt I6X8D2)
Assay: Mycobacterium tuberculosis Polyketide synthase 13 Thioesterase (PKS13)
Format: functional
Set-up: scale not given: in the data most compounds retested in dose-response had high values
Settings: 30 µM

Chain of Polyketide synthase Pks13 (Mycobacterium tuberculosis (strain ATCC 25618 / H37Rv)) (I6X8D2 whole entry): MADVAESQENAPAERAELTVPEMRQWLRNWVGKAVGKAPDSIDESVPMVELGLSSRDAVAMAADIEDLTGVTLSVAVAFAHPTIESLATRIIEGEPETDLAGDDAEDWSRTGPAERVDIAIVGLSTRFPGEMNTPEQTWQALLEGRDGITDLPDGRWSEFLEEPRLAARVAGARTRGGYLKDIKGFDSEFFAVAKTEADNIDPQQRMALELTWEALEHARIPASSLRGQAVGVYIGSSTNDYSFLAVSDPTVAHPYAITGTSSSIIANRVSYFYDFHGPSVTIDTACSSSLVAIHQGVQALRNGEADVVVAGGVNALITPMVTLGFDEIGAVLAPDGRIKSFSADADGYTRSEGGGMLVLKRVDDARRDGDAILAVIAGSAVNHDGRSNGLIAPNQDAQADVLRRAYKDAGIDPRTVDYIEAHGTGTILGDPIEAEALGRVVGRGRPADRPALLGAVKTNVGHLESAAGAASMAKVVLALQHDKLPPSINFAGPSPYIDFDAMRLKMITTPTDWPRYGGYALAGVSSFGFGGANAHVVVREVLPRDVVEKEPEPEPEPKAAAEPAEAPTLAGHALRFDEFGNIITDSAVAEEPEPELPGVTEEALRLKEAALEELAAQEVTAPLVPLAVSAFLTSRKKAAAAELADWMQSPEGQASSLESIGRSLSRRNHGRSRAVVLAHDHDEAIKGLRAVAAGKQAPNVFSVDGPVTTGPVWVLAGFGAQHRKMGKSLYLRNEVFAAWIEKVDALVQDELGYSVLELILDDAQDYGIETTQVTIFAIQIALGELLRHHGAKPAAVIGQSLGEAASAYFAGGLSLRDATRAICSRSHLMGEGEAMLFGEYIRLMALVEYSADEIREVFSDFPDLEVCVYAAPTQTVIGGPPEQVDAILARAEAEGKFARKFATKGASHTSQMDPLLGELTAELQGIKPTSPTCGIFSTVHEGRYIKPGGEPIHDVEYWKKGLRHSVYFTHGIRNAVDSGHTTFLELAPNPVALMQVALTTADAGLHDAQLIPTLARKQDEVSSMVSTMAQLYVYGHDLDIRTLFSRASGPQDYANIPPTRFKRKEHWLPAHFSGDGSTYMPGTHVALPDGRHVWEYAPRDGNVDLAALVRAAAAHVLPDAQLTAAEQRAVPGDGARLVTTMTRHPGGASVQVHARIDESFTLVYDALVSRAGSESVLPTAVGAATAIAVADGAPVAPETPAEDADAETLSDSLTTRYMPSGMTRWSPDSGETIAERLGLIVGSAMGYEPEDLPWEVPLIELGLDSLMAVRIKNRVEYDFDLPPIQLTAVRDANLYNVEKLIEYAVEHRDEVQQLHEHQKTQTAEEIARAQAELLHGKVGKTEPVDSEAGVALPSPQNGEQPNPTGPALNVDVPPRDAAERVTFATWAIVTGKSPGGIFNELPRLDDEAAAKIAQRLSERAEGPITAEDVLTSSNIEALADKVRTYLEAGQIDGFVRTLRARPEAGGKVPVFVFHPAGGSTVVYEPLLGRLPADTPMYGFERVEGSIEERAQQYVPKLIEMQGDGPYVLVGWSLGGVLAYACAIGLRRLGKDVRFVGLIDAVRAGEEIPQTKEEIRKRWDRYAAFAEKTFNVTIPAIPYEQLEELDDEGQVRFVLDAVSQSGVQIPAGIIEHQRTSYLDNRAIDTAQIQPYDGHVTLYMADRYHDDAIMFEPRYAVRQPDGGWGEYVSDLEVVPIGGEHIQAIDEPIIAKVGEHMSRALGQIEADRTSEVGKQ

Row | Structure (SMILES) | Percent Effect [%]
1 | c1cnc(N2CCOCC3(CCCN(CC4CC4)C3)C2)cn1 (stereo unspecified) | 2.73
2 | COCCN1C[C@@H]2CN(c3ncc(F)cn3)C[C@@H]2C1=O | -5
3 | CC(NC(=O)N1CCC(CO)CC1)c1csc2ccccc12 (stereo unspecified) | 53
4 | CC(=O)c1ccc(Nc2nc(N)nc3c2nc(C)n3C)cc1 | 2.22
5 | CCCNCc1cc2c(C)cc(C)cc2n2c(=O)n(C)nc12 | 33.4
6 | O=C(c1ncccn1)N1C[C@H]2CCC[C@@]2(COCc2ccncc2)C1 | -14.6
7 | Cc1cc(C(=O)N2C[C@@H]3OCCN(CCN4CCCC4)[C@@H]3C2)c(C)o1 | -5.69
8 | NC(=O)c1cc(-c2cccc(C(=O)O)c2)cs1 | -10.7
9 | N#Cc1cccnc1N1CCCC(CO)(Cc2cccc(Cl)c2)C1 (stereo unspecified) | 96.8
10 | CCOC1CCN(CCc2nc(-c3cccc(Cl)c3)no2)CC1 | 8.68
11 | Cc1ccccc1CN1CCN(c2ncnc3c2NC(=O)CN3)CC1 | -5.54
12 | CN1CCCC1c1ccnc(C(=O)N(C)C2CCCCC2)c1 (stereo unspecified) | 5.64
13 | CC(C)N1[C@H](Cn2cncn2)C[C@@H]2CN(Cc3cccs3)CC[C@@H]21 | 2.62
14 | CNC(=O)c1cc2c(nc1NCC(C)C)CCN(c1ccncn1)CC2 | 94.4
15 | N#Cc1cccc(N2CCC3(CC2)Nc2ccccc2NC3=O)n1 | -22.8
16 | OCCCNc1nc(O)c2c(n1)-c1ccccc1CC21CCCCC1 | 13.8
17 | Cc1nnc(N2CC[C@H]3C[C@@H](C(=O)NC4CCCC4)O[C@H]3C2)s1 | -27.2
18 | CCCOc1ccc(Cl)cc1CNc1ncnc2oc(C)nc12 | 78.9
19 | CCNc1nc(-c2cccnc2)c(-c2ccnc(NS(C)(=O)=O)n2)s1 | 17.5
20 | CCc1n[nH]c(C2CN(C(=O)c3ncoc3CC)CCO2)n1 (stereo unspecified) | -48.2
21 | O=C(c1ccco1)N1CCO[C@@H]2CN(c3ncc(F)cn3)CC[C@@H]2C1 | -32.7
22 | O=C(COC1CCCC1)N1C[C@@H]2COC[C@]2(COc2cccnc2)C1 | -18
23 | O=C(NC1CC1)[C@@H]1CCO[C@@H]2CCN(C3CCOCC3)C[C@@H]21 | -12.6
24 | CCN(CC)c1nc2sc(C(=O)NC(C)(C)C(=O)OC)cc2s1 | 39.6

Row | Structure (SMILES) | Percent Effect [%]
25 | Cc1cnc2c(C(=O)N3CCCC(OCc4ccccn4)C3)cnn2c1 (stereo unspecified) | 81.5
26 | CC(C)(C)c1nc(CN(CCC2CCCCC2)CC(N)=O)no1 | 57.2
27 | CCc1ccc(NC(=O)N2C[C@H]3C[C@H](C(=O)N4CCCC4)[C@@H](C2)O3)cc1 | -33.7
28 | c1ccc(CCCN2CC[C@H](c3nnc(-c4cccnc4)o3)C2)cc1 | -20
29 | COCc1nc(C(=O)N2CCCC2c2ccc(OC)cc2)cs1 (stereo unspecified) | 76.5
30 | CCS(=O)(=O)NC[C@]12COC[C@H]1CN(Cc1cc(C)on1)C2 | -29.9
31 | Cc1nnc([C@@H]2CC[C@@H]3[C@@H](CCN3Cc3ccccn3)O2)o1 | -21.9
32 | O=c1[nH]c(NC2CCCC2)nc2nccc(-c3cccs3)c12 | 72.5
33 | c1cnc(N2CCO[C@H]3CN(CC4CCOC4)C[C@H]32)cn1 (stereo partly specified) | -2.77
34 | CN(C)S(=O)(=O)N1CC[C@]2(O)CCN(c3ncccn3)C[C@@H]2C1 | 5.3
35 | Cc1cc(N2CCN(C(=O)[C@@H]3C[C@@H]4C=C[C@H]3C4)CC2)cc(C)n1 | -10.7
36 | Cc1ccoc1C(=O)N1C[C@@H]2COC[C@]2(CNS(C)(=O)=O)C1 | -15.4
37 | Nc1cc(C(=O)NCC2CCN(Cc3ccncc3F)C2)ccn1 (stereo unspecified) | 141
38 | O=C1O[C@@H]2CN(Cc3cccc(O)c3)C[C@@H]2N1CCCN1CCOCC1 | -3.82
39 | COc1cc(/C=C/c2ncc(C(=O)O)s2)cc(Cl)c1O | 64.9
40 | FC(F)(F)c1cc(C2CCN(c3cnccn3)CC2)n2ccnc2n1 | 18.1
41 | N#Cc1cccnc1N1CCCC(CO)(Cc2ccc(F)cc2)C1 (stereo unspecified) | -5.66
42 | Cc1cccc(CN2C[C@@H]3COC[C@]3(COc3cccnc3)C2)n1 | 8.46
43 | Cc1cnc(N2CCN3C[C@H](OCc4ccccn4)C[C@H]3C2)nc1 | -24.2
44 | CC(=O)NC1CCCN(C(=O)NCc2ccc(-c3ccn[nH]3)cc2)C1 (stereo unspecified) | -5.89
45 | CCS(=O)(=O)NC[C@]12COC[C@H]1CN(Cc1cccc(OC)c1)C2 | -39.6
46 | Cc1ncc(C(=O)OCC2CCN(c3ccccc3)C2)s1 (stereo unspecified) | 39.2
47 | c1coc(CN2C[C@@H]3CCCO[C@@H]3[C@H](N3CCCC3)C2)c1 | -16.1
48 | CC(=O)NCCNC(=O)c1cnc(-c2ccc(C)cc2C)s1 | 10.8

Row | Structure (SMILES) | Percent Effect [%]
49 | O=C(NCc1ccco1)[C@H]1C[C@H]2OCC[C@H]2N(S(=O)(=O)C2CC2)C1 | -7.99
50 | Cc1ccc(N2CCO[C@H]3CN(Cc4cc(C)on4)CC[C@H]3C2=O)cn1 | -3.21
51 | Cc1nc(CNC(=O)N2CCN(c3ccc(Cl)cn3)CC2)no1 | 7.54
52 | COCCNC(=O)c1cn(C(C)(C)C)c2ncccc12 | -9.36
53 | CN1CCCC[C@@H]2[C@H]1[C@@H](c1ccccc1)CCN2C(=O)c1cccnc1 | 9.14
54 | Cc1ccnc(OC[C@]23COC[C@H]2CN(C(=O)c2ccnn2C)C3)n1 | -7.96
55 | CC(C)N1CCCC(C(=O)N2CCN(c3nsc4ccccc34)CC2)C1 (stereo unspecified) | -2.9
56 | CCN1C(=O)C[C@@H]2[C@@H]1CCN2S(=O)(=O)Cc1ccc(C)cc1 | 16.4
57 | O=C1CC(c2ccc(F)cc2)c2snc(C(=O)O)c2N1 (stereo unspecified) | -1.41
58 | CNC(=O)[C@H]1C[C@@H]2CN(Cc3ccc(C)cc3)C[C@H]1O2 | -2.73
59 | CCOC(=O)[C@]12CCCN(Cc3ccsc3)C[C@H]1CN(CCOC)C2 | -32.4
60 | O=C1[C@@H]2CCN(Cc3ccoc3)C[C@@H]2OCCN1c1cccnc1 | -7.12
61 | N#Cc1cnn(-c2ccc(C(=O)N(C3CCCCC3)C3CC3)cc2)c1N | -18
62 | O=C(Nc1ccccc1)N1C[C@@H]2OCCN(C(=O)c3ccco3)[C@@H]2C1 | -42.5
63 | Cc1cc(C(=O)N2CC[C@H]3[C@H](C[C@@H](CN4CCCC4)N3C)C2)c(C)o1 | -16.7
64 | CCOC1CC2(CCN(C(=O)Cc3ccccn3)CC2)C1 | 58.6
65 | CNC(=O)c1cc2c(nc1NCC1CC1)CCN(c1ccncn1)CC2 | -246
66 | CN(C)c1nccc(-c2c[nH][nH]c2=O)n1 | 51.4
67 | N#Cc1nccnc1N1CCC(CSc2ccccc2)C1 (stereo unspecified) | 53.9
68 | O=c1[nH]c(NC2CCCC2)nc2nccc(-c3ccsc3)c12 | 43
69 | Cc1cc(CN2C[C@H]3CCC[C@@]3(COCC3CCOCC3)C2)no1 | -40.7
70 | Cc1ccc(Cl)cc1NC(=O)C1CC(=O)N(Cc2ccccn2)C1 (stereo unspecified) | -5.88
71 | O=C1CC(c2cccc(Cl)c2)c2snc(C(=O)O)c2N1 (stereo unspecified) | -0.952
